Compounds with a hit are over-represented: about 1.5% of the library has one in this group of screens.
PrPC surface inh – inhibitors of human cell surface prion protein PrPC; 370,000 compounds, 0.43% hits; TR-FRET read-out; inhibition, % at 13.8 µM; in the data active = inhibition above about 24%; note: 0% = median of the test wells and 100% = reference compound wells
VHR inh abs – blocks human VHR1 dual specificity phosphatase; P51452; recombinant VHR phosphatase, pNPP absorbance; inhibition, % at 13.3 µM; 290,000 compounds, 0.52% hits; in the data active = inhibition above about 50%
Vc quorum ag – quorum light induction in luxS cqsA deficient V. cholerae; V. cholerae BH1578 lux reporter, luminescence, 6 h; 350,000 compounds, 0.16% hits; activation, % at 18.7 µM; AID 588436; in the data active = activation mostly above about 9.7%, no sharp cut-off
CCHF vOTU inh – blocks the CCHF virus ovarian tumor domain protease; CCHFV vOTU protease, Pep-AMC fluorescence; inhibition, % at 11.5 µM; 370,000 compounds, 0.55% hits; AID 651958; in the data active = inhibition above about 30%; note: 0% = vehicle wells with enzyme and 100% = no enzyme wells
TcdB GH inh – blocks C. difficile toxin B glycohydrolase activity; P18177; TcdB glycohydrolase enzymatic assay, plate reader; inhibition, % at 9.99 µM; 350,000 compounds, 0.24% hits; in the data active = inhibition above about 10%
SSB-PriA inh – inhibitors of Klebsiella pneumoniae PriA binding to SSB C-terminal tail; AID 1272365; inhibition, % at 33 µM; AlphaScreen SSBct-PriA binding, biotinylated peptide; 430,000 compounds, 0.6% hits; in the data active = inhibition mostly above about 37%, no sharp cut-off; inactive = mostly below about 20%;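 note: plate controls were negative control peptide for no effect and reference peptide for full effect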
PrPC TRFRET cf – cell surface PrPC inhibition, TR-FRET confirmation | shares compounds with PrPC surface inh | cell surface PrPC level | inhibition, % at 13.8 µM | 1,500 compounds, 65% hits | AID 743200; in the data active = inhibition above about 25%
LD9 tox – counter-screen for PrPc inhibitors: cytotoxicity in LD9 cells | shares compounds with PrPC surface inh | luminescence viability | inhibition, % at 13.8 µM | 1,500 compounds, 29% hits | AID 743201; in the data active = inhibition above about 9.5%
An asterisk follows results filed as active; i = inactive; . = not tested or not shown.

SMILES	PrPC surface inh	VHR inh abs	Vc quorum ag	CCHF vOTU inh	TcdB GH inh	SSB-PriA inh	PrPC TRFRET cf	LD9 tox
O=S(=O)(Nc1ccncc1)c1cc(Cl)c(Cl)cc1Cl	43*	22	i	-3	0	-13	8	-4
COc1nn(C)cc1C(=O)Nc1cnn(C2CCOC2)c1 (centres undefined)	.	.	.	.	.	-7	.	.
CCOc1ccc(OCCNC(=O)c2cccs2)cc1	.	.	.	.	.	-4	.	.
COc1ccccc1-c1nnc2ccc(OCCNC(=O)c3ccc(F)c(F)c3)nn12	.	.	.	.	.	11	.	.
O=C(Nc1ccc(OCC(=O)N2CCOCC2)cc1)c1ccccc1F	5	-12	1	-4	-2	-9	.	.
CCn1c(=O)c(C(=O)NCc2ccccn2)c(O)c2ccccc21	30*	29	i	-2	.	-7	40*	-5
O=C(Nc1ccccc1)C1=C(c2ccccc2)S(=O)(=O)CCS1(=O)=O	33*	2	0	6	1	-14	0	70*
CCOC(=O)C1(Cc2cccc(Cl)c2)CCCN(C(=O)c2ccco2)C1 (centres undefined)	5	2	0	0	0	-6	.	.
CCOC(=O)c1ccc(NC(=O)CSC2=NC3(CCCCC3)Nc3ccccc32)cc1	.	.	.	.	.	-4	.	.
COc1cc(OC)cc(C(=O)Nc2nnc(-c3cccc(SC)c3)o2)c1	.	.	.	.	.	-1	.	.
Cc1c(N/N=C(\C#N)C(=O)c2ccc(Cl)cc2)c(=O)n(-c2ccccc2)n1C	34*	7	0	18	.	.	26*	25*
CN(C)S(=O)(=O)c1cccc(-c2nn(-c3ccccc3)cc2/C=C(/C#N)C(=O)NCc2ccco2)c1	29*	37	0	-4	.	0	10	-2
Cc1ccccc1C(=O)N1CCN(c2ccc(NC(=O)c3ccc4c(c3)OCO4)cc2)CC1	34*	21	0	-13	1	2	30*	13*
Cc1cc2ccccc2n1CCNC(=O)C(C)(C)C	39*	-12	-1	11	1	10	12	-3
O=C(Nc1nc(-c2ccccn2)cs1)c1ccccc1-n1cnnn1	28*	6	i	6	2	81*	27*	20*
CN(c1ccccc1)S(=O)(=O)c1ccc(NC(=O)c2nc(S(C)(=O)=O)ncc2Cl)cc1	41*	-24	0	-5	2	-2	93*	98*
COC(=O)c1ccccc1NC(=O)C1CCCN(c2ccc(-n3cncn3)nn2)C1 (centres undefined)	.	.	.	.	.	4	.	.
O=C(CSc1nnc2n1CCN2c1ccc(F)cc1)NCc1ccco1	.	.	.	.	.	-4	.	.
COc1ccc(C(=O)Nc2cccc(C(=O)NCc3ccco3)c2)cc1	27*	-10	-1	-2	3	-3	20	5
O=C(Nc1ccn(Cc2ccccc2F)n1)c1ccc(COc2ccc(Br)cc2)cc1	32*	-2	0	16	.	-14	23	8
COc1ccc(S(=O)(=O)NCc2ccc3c(c2)cc(C)n3C)cc1	38*	42	-1	7	2	34	41*	-2
C=CCOC(=O)C1=C(C)NC(SCC(=O)N(CC)CC)=C(C#N)C1c1ccccc1 (centres undefined)	29*	-4	0	14	.	-15	35*	8
O=C(c1ccsc1)N1CCN(c2nc(-c3ccsc3)cs2)CC1	.	.	.	.	.	12	.	.
Cc1ccc2nc3c(c(Nc4cccc(O)c4)c2c1)CCC3	25*	-2	-1	8	2	12	16	16*
CCS(=O)(=O)n1nc(-c2ccccc2)cc1N	-1	25	0	3	1	0	.	.
SMILES	PrPC surface inh	VHR inh abs	Vc quorum ag	CCHF vOTU inh	TcdB GH inh	SSB-PriA inh	PrPC TRFRET cf	LD9 tox
CC#CCOC(=O)c1c(C)nc2sc3c(c2c1N)CCC(O)C3 (centres undefined)	42*	.	i	-4	-1	-4	27*	12*
CC(C)Oc1ccc(C(=O)/C=C2/C(=O)Nc3ccccc32)cc1	34*	39	i	-5	1	-7	9	-11
CSc1ccc(C(c2c(C(=O)O)[nH]c3ccccc23)c2c(C(=O)O)[nH]c3ccccc23)cc1	22	14	0	22	-1	3	.	.
O=C(O)CCCCCN1C(=O)c2ccccc2C1=O	.	.	.	.	.	-3	.	.
COc1ccc(-c2ccc(SCC(=O)Nc3nccs3)nn2)cc1OC	29*	19	-2	-22	-1	-4	38*	-6
Cc1nc(Nc2ccc(NS(=O)(=O)c3ccc(OC(F)(F)F)cc3)cc2)cc(-n2ccnc2)n1	.	.	.	.	.	-11	.	.
COc1cc(/C=N/NC(=O)c2ccc(CN(C)S(=O)(=O)c3ccc(C)cc3)cc2)ccc1O	28*	15	-2	6	0	.	13	-1
CCCNC(=O)c1nnsc1S(=O)c1ccc(Cl)cc1 (centres undefined)	91*	3	0	15	-1	1	15	95*
O=C(Nc1ccc(F)cc1Cl)c1cn[nH]n1	.	.	.	.	.	-5	.	.
CC(C)c1nc(SCC(=O)Nc2ccc(N3CCOCC3)cc2)c2ccccc2n1	33*	-5	-1	-1	.	-3	52*	-2
CC(C)(C)c1ccc(OCC(O)CN(CCO)CC(O)Cn2ccc3ccccc32)cc1 (centres undefined)	3	12	0	13	1	4	.	.
